Hits are enriched below; roughly 5.1% of the tested compounds scored in any of these assays.
Cl transport mod – modulates chloride dependent transport by human KCC2. Q9H2X9. KCC2 cells, thallium flux FluoZin-2 fluorescence. B-score of Tl+ flux slope (higher = more flux/activation; lower = inhibition) at 10 µM. AID 1456. 2.2% of 190,000 active;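 active = thallium flux slope and its plate-corrected score both differing from the plate sample mean at a set confidence after two filtering rounds, in either direction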;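 note: slope of fluorescence scaled to starting intensity during 10 to 20 s after thallium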
S1P4 antag – blocks the human S1P4 receptor | O95977 | S1P4-expressing cells, antagonist mode, reporter read-out | inhibition, % at 4.98 µM | 0.26% of 220,000 active; in the data active = inhibition above about 29%
S1P4 ag – activates the human S1P4 receptor; activation, % at 4.98 µM; O95977; S1P4-expressing cell line, agonist reporter assay; 0.35% of 220,000 active; in the data active = activation above about 11%
ROMK mod – modulates human ROMK potassium channel activity; AID 1918; Tet-inducible ROMK, thallium flux fluorescence; actives lie on both sides; P48048; B-score at 10 µM; 2% of 130,000 active;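 active = signal ratio slope over the read window, or its plate-corrected B-score, at least 3 SD from the plate mean, either direction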;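 note: B-score of the F/F0 ratio slope over 7 to 12 s after thallium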
Target sequence (P48048 whole entry, looked up): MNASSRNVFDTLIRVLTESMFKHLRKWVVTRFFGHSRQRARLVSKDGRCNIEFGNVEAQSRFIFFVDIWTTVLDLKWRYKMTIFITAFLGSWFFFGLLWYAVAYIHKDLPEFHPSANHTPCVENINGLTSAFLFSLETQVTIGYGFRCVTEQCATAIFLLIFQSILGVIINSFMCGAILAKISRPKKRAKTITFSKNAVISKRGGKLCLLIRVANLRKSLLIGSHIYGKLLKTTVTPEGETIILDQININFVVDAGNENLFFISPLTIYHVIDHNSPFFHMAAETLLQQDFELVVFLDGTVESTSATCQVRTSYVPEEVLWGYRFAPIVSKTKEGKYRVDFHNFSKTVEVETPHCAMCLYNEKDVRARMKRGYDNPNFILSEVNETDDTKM
RAM network inh – blocks the yeast RAM network; S. cerevisiae dse1pr::URA3 reporter, 5-FOA growth OD615, 2 d; analog-sensitive cbk1-as2 kinase mutant strain; inhibition, % at 50 µM; 1.8% of 190,000 active;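 active = inhibition above a set limit, 3 SD over mean compound inhibition, cut at about 8.4% in these data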;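 note: inhibition rescues growth on 5-FOA so higher OD means more RAM inhibition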
S1P3 antagonist – S1P3 (human) receptor antagonism. Q99500. CHO S1P3 NFAT-BLA reporter, FRET fluorescence, antagonist mode. inhibition, % at 4.98 µM. 0.27% of 170,000 active. AID 485;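 active = inhibition above the plate cutoff, the mean inhibition of test wells on that plate plus 3 SD, cut at about 28% in these data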;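 note: cells challenged with S1P at its EC80 of 0.8 µM; blue over green emission ratio from cleaved BLA substrate after 4 h stimulation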
ROMK hit retest – retested hit modulating human ROMK potassium channel. shares compounds with ROMK mod. ROMK thallium flux, fluorescence ratio; stronger effect = lower value. normalized thallium flux (F/F0 slope) at 10 µM. 54% of 3,000 active;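 active = Flux at 10 µM at least 3 SD below or above vehicle control mean in one or both replicates; inconclusive = no clear call, values can overlap the other calls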
A number is an active result; 0 = inactive; ? = inconclusive; - = not tested or not shown.

SMILES | Cl transport mod | S1P4 antag | S1P4 ag | ROMK mod | RAM network inh | S1P3 antagonist | ROMK hit retest
CCOc1ccc(C2=NNC(c3cccs3)=Nc3ccc(OCC)cc32)cc1 | 0 | 0 | 0 | 0 | 0 | - | -
c1ccc(-c2nnc3n2-c2ccccc2SC3)cc1 | 0 | 0 | 0 | - | - | 0 | -
Cc1ncc([N+](=O)[O-])n1CC(=O)NC1CCCCCC1 | 0 | 0 | 0 | 0 | 0 | 0 | -
CC1(C)CC(=O)C2=C(C1)OC1OC(=O)CC21C (stereo not given) | 0 | 0 | 0 | 1.39 | 0 | 0 | 0
CCCCOC(=O)c1ccc(NC(=O)c2cnccn2)cc1 | 0 | 0 | 0 | - | 0 | 0 | -
Cc1ccc(CCN2C(=O)CCC2(C)C(=O)NC2CCCC2)cc1 (stereo not given) | 0 | 0 | 0 | 0 | 0 | 0 | 0
CCSc1ncnc2sc3c(c12)CCC3 | 0 | 0 | 0 | 0 | 0 | - | -
CCOC(=O)COn1c(=O)c(-c2cccs2)[n+]([O-])c2ccccc21 | 0 | 0 | 0 | -4.2 | 0 | 0 | 0.059
CCC(C)NC(=O)CSc1nc2c(sc3ccccc32)c(=O)n1CCCN1CCOCC1 (stereo not given) | 0 | 0 | 0 | 2.61 | 0 | - | 0
Cc1cccc(Oc2ccc(NC(=O)c3ccccc3C(=O)O)cc2)c1C | 0 | 0 | 0 | 1.6 | 0 | 0 | 0
O=[N+]([O-])c1ccccc1Oc1ncccc1[N+](=O)[O-] | 0 | 0 | 0 | 0 | 0 | 0 | -
Cc1cc([N+](=O)[O-])nn1Cc1ccc(C(=O)N/N=C/c2ccc(N(C)C)cc2)cc1 | 0 | 0 | 0 | - | - | 0 | -
C=CCn1c(SCc2csc(-c3ccc(Cl)cc3)n2)nnc1-c1ccccc1OC | 0 | 0 | 0 | - | 0 | 0 | -
CC1CCC(C(C)C)C(OC(=O)COC(=O)c2ccc(N)cc2)C1 (stereo not given) | 0 | 0 | 0 | - | 0 | 0 | -
COc1ccc(-n2ncc3c(=O)n(Cc4c(F)cccc4Cl)cnc32)cc1 | 0 | 0 | 0 | 0 | 0 | 0 | -
COc1cnc(-c2ccccn2)nc1Sc1cccc(Cl)c1 | 0 | 0 | 0 | - | 0 | - | -
Cc1cc(-c2nnc(CCC(=O)N(CC3CCC3)CC3CCCO3)o2)no1 (stereo not given) | 0 | 0 | 0 | 0 | 0 | 0 | -
O=CNC(Cc1ccccc1)C(=O)O (stereo not given) | 0 | 0 | 0 | 2.2 | 0 | - | 0
CCOc1ccc(C(=O)Nc2ccc3c(c2)OCCO3)cc1[N+](=O)[O-] | 0 | 0 | 0 | -3.33 | 0 | 0 | 0
Cn1c(/C(C#N)=C/c2cccc(O)c2)nc2ccccc21 | 0 | 0 | 0 | -5.04 | 0 | 0 | 0.0486
COc1ccc(C(=O)Nc2ccc(OC)c(OC)c2)cc1 | - | 0 | 0 | 0 | 0 | 0 | -
CSS(=O)(=O)c1cccc2cccnc12 | 0 | 0 | 0 | - | - | 0 | 0
COc1ccc(C2N(C(=O)N3CCOCC3)CCN2S(=O)(=O)c2ccc(C)cc2)cc1 (stereo not given) | - | 0 | 0 | 1.9 | 0 | - | 0
O=C(O)c1ccc(N2CCOCC2)c(N2C(=O)C3C4C=CC(C4)C3C2=O)c1 (stereo not given) | 0 | 0 | 0 | 0 | 0 | 0 | 0
Cc1ccc(-n2c(C)cc(/C=C3\NC(=O)NC3=O)c2C)c(C)c1 | 0 | 0 | 0 | 0 | 0 | 0 | -
SMILES | Cl transport mod | S1P4 antag | S1P4 ag | ROMK mod | RAM network inh | S1P3 antagonist | ROMK hit retest
CN1CCN(CCCN2c3ccccc3Sc3ccc(Cl)cc32)CC1 | 0 | 0 | 0 | - | 0 | 0 | 0.048
CCN(CC)c1ccc(/C=C2\C(=O)N(c3ccc([N+](=O)[O-])cc3)N=C2N2CCOCC2)cc1 | 0 | 0 | 0 | 0 | - | - | -
COc1nc(OC)nc(Oc2ccc(Cl)cc2[N+](=O)[O-])n1 | 0 | 0 | 0 | 0 | 0 | 0 | -
Cc1c(N/C(=N/S(=O)(=O)c2ccccc2)c2ccc(Cl)cc2)c(=O)n(-c2ccccc2)n1C | 0 | 0 | 0 | - | 0 | 0 | -
O=C(Nc1ccc(Br)cc1)C1CCCN1S(=O)(=O)c1cccs1 (stereo not given) | 0 | 0 | 0 | -3.3 | 0 | - | 0.061
OCCC1CN(Cc2cccn2-c2ccccn2)CCN1C1CCCCC1 (stereo not given) | 0 | 0 | 0 | 0 | 0 | 0 | -
Cc1ccc(N/C(=N/S(=O)(=O)c2cccs2)c2ccccc2)c(C)c1 | 0 | 0 | 0 | - | 0 | 0 | -
COC(=O)c1cnn2c1C(=O)N(Cc1cccs1)CC2 | 0 | 0 | 0 | 0 | 0 | 0 | -
CC1CCCC(C(=O)O)N1C(=O)CCS (stereo not given) | 0 | 0 | 0 | 2.2 | 0 | - | ?
CC(C)S(=O)(=O)c1csc(NC(=O)Nc2cc(Cl)ccc2Cl)c1Cl | 0 | 0 | 0 | - | - | 0 | -
O=C(O)/C(=C\c1ccco1)NC(=O)c1cccc2ccccc12 | 0 | 0 | 0 | - | 0 | - | -
O=C(NC(=S)NC(=O)c1ccccc1F)c1ccccc1F | 0 | 0 | 0 | 0 | 0 | 0 | -
CC(/C=C1\SC(=S)N(CCCC(=O)Nc2ccc(C(=O)O)cc2)C1=O)=C\c1ccccc1 | 0 | 0 | 0 | -2.8 | 0 | 0 | 0.058
O=C(COC(=O)C1CC2C=CC1C2)Nc1cccc(S(=O)(=O)N2CCOCC2)c1 (stereo not given) | 0 | 0 | 0 | - | - | 0 | 0
CN1CCC(=O)N(CCSc2ccc(Br)cc2)CC1 | 0 | - | - | - | - | - | -
Cc1cccc(NC(=O)CSc2nnnn2-c2ccc3c(c2)OCCO3)n1 | 0 | 0 | 0 | 0 | 0 | 0 | -
CCN(CC)c1ccc(/C=C2\C(=O)N(c3nnc(C)c(=O)[nH]3)N=C2C)cc1 | 0 | 0 | 0 | - | - | 0 | 0.029
CCCCNc1cc(C)nc(NCc2ccccc2)n1 | 0 | 0 | 0 | -4.09 | 0 | 0 | 0.0505
CCCCCNc1nc2sc3c(c2c(=O)n1-c1cccc(Cl)c1)CCN(C)C3 | 0 | 0 | 0 | 0 | - | 0 | -
Cc1cc(C)n(-c2nc(Nc3ccccc3C(F)(F)F)nc(-n3nc(C)cc3C)n2)n1 | 0 | 0 | 0 | - | 0 | - | ?
CN(C)CCCNC(=O)/C(=C\c1ccc(-c2ccc(Br)cc2)o1)NC(=O)c1ccccc1 | 0 | 0 | 0 | -3.9 | 0 | 0 | 0.0539
CCOC(=O)CNC(=O)CCCCCC(=O)NCC(=O)OCC | 0 | 0 | 0 | 0 | 0 | - | 0
Cc1ccccc1NC(=O)N1CCN(S(=O)(=O)c2ccccc2)CC1 | - | 0 | 0 | 0 | 0 | 0 | -
CCOP(=O)(OCC)c1nc(-c2cccc3ccccc23)oc1NCc1ccccc1 | - | 0 | 0 | - | 0 | - | -
O=C(NNC(=S)Nc1ccc(F)c(Cl)c1)c1ccccc1Br | 0 | 0 | 0 | 0 | 0 | 0 | -
CCOC(=O)c1c(CSc2ccccc2)n(C)c2cc(Br)c(OCC(O)CNC(CO)(CO)CO)cc12 (stereo not given) | 0 | 0 | 0 | -5.19 | 0 | 0 | 0.0558
O=C(NC1CCCCC1)c1ccc(-n2cnnn2)cc1 | 0 | 0 | 0 | 0 | - | 0 | -
COC(=O)c1c(NC(=O)Cc2cccs2)sc2c1CCC(C)C2 (stereo not given) | - | 0 | 0 | - | 0 | 0 | -
